The target of assay [1] is T1, Serine/threonine-protein kinase Nek9 (Homo sapiens) (UniProt Q8TD19).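 Further: each value is a mean percent inhibition of NEK9.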
T1 sequence (whole entry): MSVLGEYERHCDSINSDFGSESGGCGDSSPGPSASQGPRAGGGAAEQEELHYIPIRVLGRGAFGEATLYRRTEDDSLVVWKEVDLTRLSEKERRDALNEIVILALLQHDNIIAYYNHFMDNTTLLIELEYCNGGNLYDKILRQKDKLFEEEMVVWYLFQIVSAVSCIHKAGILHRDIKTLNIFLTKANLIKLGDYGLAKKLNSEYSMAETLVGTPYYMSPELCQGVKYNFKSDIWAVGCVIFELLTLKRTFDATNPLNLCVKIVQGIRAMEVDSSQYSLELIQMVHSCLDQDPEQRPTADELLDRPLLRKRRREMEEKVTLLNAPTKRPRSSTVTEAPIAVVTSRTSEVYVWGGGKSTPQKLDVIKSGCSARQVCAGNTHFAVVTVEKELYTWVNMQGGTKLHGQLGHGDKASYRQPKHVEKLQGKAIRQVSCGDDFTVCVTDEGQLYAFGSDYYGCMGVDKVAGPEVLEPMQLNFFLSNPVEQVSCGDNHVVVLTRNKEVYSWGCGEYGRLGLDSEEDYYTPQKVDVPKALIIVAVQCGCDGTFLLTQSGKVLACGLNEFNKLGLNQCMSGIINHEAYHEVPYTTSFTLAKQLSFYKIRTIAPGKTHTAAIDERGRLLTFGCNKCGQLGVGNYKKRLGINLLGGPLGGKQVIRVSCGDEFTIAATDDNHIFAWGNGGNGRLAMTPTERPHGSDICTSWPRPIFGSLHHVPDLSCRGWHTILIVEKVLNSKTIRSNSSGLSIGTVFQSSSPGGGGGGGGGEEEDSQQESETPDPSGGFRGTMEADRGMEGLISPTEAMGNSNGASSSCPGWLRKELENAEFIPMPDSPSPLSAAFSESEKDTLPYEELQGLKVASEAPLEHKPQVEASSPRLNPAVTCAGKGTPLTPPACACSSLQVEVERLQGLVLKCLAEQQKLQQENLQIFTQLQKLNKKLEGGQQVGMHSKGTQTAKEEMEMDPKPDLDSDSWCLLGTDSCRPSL
Conditions: at 1 µM.

Assay [2] deals with Serine/threonine-protein kinase PLK1 (Homo sapiens) (UniProt P53350). The following applies: at 0.1 µM.
Chain of Serine/threonine-protein kinase PLK1 (Homo sapiens) (P53350 whole entry): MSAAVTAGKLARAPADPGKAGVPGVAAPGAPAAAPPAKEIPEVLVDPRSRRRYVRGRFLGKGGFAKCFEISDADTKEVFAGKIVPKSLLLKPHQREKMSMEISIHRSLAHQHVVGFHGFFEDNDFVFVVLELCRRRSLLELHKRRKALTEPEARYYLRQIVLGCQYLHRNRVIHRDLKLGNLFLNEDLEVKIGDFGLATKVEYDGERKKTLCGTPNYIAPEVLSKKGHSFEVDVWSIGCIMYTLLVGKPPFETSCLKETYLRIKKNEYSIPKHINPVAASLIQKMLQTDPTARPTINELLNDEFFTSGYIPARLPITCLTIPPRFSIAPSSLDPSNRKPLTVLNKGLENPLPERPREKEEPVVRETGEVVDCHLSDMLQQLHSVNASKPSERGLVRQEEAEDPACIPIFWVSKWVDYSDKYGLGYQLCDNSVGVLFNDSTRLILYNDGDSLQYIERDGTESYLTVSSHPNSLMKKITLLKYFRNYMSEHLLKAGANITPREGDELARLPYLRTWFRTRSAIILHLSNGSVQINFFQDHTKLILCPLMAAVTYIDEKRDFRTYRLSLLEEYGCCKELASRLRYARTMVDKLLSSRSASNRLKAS
The target is the same in assay [3]. Conditions: at 1 µM.
For assay [4], the target named is T2, Dual specificity protein kinase TTK (Homo sapiens) (UniProt P33981).
T2 sequence (whole entry): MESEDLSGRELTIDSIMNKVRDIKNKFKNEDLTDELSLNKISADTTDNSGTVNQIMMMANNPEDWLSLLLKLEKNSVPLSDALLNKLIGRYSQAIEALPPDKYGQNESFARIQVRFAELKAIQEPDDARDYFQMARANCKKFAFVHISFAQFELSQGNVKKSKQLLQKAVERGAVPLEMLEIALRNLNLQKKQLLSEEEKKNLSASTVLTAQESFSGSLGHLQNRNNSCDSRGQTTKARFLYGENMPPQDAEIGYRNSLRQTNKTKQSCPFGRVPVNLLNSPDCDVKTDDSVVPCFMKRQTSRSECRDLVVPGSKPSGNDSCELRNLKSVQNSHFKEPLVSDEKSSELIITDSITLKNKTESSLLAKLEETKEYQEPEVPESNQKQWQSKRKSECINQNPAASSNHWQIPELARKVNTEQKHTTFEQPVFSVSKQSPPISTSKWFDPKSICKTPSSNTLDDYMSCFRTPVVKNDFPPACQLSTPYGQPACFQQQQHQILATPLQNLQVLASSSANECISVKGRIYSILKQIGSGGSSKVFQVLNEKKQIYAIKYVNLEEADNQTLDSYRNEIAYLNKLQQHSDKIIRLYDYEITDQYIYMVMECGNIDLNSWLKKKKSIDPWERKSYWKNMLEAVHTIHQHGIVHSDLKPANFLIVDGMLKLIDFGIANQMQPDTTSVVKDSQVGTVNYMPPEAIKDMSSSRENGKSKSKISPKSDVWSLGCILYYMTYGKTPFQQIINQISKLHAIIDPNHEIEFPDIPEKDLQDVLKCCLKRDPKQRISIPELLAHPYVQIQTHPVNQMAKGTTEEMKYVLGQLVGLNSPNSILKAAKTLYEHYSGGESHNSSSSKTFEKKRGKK
The following applies: at 0.1 µM.

Assay [5] has as its system T3, Receptor-type tyrosine-protein kinase FLT3 (Homo sapiens), P36888 [D835Y].
T3 sequence (whole entry): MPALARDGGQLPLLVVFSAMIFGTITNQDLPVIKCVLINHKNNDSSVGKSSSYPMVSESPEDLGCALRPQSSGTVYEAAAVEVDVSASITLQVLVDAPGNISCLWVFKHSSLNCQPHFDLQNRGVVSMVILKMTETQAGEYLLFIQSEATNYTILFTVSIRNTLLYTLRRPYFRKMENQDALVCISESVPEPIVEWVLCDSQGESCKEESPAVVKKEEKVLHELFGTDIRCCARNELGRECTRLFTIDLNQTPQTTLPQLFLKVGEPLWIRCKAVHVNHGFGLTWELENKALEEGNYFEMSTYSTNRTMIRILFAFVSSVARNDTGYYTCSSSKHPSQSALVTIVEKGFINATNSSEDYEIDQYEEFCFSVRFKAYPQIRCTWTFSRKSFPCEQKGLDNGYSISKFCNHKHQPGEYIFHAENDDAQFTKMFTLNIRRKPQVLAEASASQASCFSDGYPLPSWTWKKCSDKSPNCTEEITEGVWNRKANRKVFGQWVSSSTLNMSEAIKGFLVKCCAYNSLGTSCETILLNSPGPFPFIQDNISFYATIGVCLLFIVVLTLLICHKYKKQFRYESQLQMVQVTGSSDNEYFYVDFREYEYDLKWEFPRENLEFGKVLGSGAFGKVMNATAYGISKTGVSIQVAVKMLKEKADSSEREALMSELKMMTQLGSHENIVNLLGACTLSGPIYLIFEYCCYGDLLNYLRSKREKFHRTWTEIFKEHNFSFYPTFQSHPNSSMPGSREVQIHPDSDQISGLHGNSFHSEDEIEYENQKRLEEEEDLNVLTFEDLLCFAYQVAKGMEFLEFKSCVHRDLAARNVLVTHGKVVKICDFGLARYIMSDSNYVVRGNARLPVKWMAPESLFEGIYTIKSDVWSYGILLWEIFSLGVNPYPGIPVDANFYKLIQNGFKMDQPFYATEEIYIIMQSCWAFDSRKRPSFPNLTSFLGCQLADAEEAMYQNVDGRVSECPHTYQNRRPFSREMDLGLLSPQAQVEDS
Conditions: at 1 µM.

The target in assay [6] is Vascular endothelial growth factor receptor 3 (Homo sapiens) (UniProt P35916). Conditions: at 0.1 µM.
The target is the same in assay [7]. Conditions: at 1 µM.
In assay [8] the target is Macrophage colony-stimulating factor 1 receptor (Homo sapiens) (UniProt P07333). Conditions: at 0.1 µM.
Chain of Macrophage colony-stimulating factor 1 receptor (Homo sapiens) (P07333 whole entry): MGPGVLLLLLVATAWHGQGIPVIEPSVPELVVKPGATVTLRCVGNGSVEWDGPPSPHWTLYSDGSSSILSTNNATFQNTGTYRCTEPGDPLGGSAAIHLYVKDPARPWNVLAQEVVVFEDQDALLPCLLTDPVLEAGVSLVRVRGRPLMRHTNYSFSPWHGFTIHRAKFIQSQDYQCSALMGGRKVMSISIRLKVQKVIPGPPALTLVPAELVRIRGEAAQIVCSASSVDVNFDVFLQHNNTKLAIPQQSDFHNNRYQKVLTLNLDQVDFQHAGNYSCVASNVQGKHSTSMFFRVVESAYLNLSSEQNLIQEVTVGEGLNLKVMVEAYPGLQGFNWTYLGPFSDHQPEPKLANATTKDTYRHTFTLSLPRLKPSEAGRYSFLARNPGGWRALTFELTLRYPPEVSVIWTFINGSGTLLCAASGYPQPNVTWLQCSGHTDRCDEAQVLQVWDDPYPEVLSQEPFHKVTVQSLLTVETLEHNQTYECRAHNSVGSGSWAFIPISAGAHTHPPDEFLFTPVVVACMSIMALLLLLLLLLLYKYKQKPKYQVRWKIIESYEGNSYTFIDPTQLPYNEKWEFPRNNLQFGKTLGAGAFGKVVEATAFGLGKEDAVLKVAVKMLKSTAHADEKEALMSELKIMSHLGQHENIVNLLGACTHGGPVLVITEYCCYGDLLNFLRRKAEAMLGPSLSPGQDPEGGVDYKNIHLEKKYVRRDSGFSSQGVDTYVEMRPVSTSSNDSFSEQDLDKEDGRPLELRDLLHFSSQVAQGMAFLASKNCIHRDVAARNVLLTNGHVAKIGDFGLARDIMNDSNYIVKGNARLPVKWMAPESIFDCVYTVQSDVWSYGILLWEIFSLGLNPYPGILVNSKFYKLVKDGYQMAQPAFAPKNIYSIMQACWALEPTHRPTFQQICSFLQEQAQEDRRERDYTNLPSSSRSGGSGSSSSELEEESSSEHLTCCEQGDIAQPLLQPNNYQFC
Assay [9] shares this target. The following applies: at 1 µM.
Assay [10] addresses Tyrosine-protein kinase Fyn (Homo sapiens) (UniProt P06241). The following applies: at 0.1 µM.
Assay [11] shares this target. Conditions: at 1 µM.
In assay [12] the target is Tyrosine-protein kinase HCK (Homo sapiens) (UniProt P08631). Conditions: at 0.1 µM.
Chain of Tyrosine-protein kinase HCK (Homo sapiens) (P08631 2-526 limits assumed): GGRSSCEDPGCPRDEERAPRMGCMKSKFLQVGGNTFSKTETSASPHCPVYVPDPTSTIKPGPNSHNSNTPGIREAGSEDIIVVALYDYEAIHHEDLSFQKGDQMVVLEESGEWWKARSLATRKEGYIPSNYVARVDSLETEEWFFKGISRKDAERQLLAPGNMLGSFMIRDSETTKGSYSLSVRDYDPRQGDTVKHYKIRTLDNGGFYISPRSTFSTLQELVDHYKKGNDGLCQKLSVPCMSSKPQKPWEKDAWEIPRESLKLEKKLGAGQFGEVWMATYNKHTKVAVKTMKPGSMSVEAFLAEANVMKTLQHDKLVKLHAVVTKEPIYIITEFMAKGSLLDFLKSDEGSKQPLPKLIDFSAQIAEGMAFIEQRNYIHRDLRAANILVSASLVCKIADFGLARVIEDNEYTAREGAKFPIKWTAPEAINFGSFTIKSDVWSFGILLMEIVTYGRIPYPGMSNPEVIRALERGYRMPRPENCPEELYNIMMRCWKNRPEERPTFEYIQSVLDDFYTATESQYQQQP
For assay [13] the target is unchanged. The following applies: at 1 µM.
The target in assay [14] is Insulin-like growth factor 1 receptor (Homo sapiens) (UniProt P08069). Conditions: at 0.1 µM.
Chain of Insulin-like growth factor 1 receptor (Homo sapiens) (P08069 31-736 limits assumed): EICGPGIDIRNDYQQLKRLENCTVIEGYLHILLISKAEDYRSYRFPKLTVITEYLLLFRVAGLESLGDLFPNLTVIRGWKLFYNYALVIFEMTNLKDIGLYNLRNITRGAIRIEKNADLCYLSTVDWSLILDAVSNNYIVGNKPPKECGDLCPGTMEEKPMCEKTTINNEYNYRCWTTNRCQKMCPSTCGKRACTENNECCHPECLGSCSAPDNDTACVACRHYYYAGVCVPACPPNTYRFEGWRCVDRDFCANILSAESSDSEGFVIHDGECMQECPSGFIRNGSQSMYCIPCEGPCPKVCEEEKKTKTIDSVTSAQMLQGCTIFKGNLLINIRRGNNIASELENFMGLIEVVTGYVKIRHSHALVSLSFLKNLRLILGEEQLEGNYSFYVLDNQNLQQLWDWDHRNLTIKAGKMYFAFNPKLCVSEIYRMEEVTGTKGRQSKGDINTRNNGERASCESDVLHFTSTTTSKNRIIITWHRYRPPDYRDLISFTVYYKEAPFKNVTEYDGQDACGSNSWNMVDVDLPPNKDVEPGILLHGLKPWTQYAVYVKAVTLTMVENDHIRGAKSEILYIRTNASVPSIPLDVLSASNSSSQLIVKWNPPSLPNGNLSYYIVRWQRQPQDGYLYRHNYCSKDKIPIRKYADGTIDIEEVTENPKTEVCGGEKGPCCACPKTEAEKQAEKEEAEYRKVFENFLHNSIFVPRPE
Chain of Insulin-like growth factor 1 receptor (Homo sapiens) (P08069 741-1367 limits assumed): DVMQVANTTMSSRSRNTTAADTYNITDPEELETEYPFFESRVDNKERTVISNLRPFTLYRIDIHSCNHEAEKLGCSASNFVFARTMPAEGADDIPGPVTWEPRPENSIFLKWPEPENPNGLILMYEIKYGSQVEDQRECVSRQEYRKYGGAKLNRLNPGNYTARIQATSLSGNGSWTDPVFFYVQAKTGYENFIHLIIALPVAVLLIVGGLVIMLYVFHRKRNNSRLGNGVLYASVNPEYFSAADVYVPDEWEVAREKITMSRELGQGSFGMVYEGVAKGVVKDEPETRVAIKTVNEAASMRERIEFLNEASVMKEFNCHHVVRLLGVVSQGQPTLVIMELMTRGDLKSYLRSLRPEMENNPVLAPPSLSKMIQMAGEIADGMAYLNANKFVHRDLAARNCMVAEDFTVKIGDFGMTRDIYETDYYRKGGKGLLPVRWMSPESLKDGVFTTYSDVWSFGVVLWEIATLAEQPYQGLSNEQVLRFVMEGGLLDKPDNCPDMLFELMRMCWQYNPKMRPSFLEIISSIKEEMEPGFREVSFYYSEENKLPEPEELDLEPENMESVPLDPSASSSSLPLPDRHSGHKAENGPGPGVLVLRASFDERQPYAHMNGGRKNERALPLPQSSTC
The target is the same in assay [15]. The following applies: at 1 µM.
Assay [16] concerns the target Insulin receptor (Homo sapiens) (UniProt P06213). The following applies: at 0.1 µM.
Assay [17] shares this target. The following applies: at 1 µM.
In assay [18] the target is Insulin receptor-related protein (Homo sapiens) (UniProt P14616). Conditions: at 0.1 µM.
Assay [19] has the same target. The following applies: at 1 µM.
Assay [20] addresses T4, Tyrosine-protein kinase ITK/TSK (Homo sapiens) (UniProt Q08881).
T4 sequence (whole entry): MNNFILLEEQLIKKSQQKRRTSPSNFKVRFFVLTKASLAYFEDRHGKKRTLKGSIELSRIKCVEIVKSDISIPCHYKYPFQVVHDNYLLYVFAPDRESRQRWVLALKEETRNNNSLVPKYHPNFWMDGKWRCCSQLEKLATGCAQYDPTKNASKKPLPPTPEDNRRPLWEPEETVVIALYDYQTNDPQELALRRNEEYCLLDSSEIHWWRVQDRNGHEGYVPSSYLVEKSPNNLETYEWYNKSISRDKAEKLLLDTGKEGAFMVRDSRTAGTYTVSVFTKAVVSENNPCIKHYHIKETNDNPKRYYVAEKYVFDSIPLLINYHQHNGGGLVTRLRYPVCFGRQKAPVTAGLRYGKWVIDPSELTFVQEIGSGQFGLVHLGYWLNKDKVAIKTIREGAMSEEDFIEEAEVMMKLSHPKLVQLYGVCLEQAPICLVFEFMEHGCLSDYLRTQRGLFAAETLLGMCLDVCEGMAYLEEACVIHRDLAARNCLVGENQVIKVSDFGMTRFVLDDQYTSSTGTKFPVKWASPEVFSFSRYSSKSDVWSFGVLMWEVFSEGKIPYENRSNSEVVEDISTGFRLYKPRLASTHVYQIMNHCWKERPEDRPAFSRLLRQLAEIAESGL
The following applies: at 0.1 µM.

The source of these data is ChEMBL document CHEMBL1961873, “Compounds: GSK PKIS; Assays: Nanosyn kinase panel” (2012).

Chain of Tyrosine-protein kinase Fyn (Homo sapiens) (P06241 2-537 limits assumed): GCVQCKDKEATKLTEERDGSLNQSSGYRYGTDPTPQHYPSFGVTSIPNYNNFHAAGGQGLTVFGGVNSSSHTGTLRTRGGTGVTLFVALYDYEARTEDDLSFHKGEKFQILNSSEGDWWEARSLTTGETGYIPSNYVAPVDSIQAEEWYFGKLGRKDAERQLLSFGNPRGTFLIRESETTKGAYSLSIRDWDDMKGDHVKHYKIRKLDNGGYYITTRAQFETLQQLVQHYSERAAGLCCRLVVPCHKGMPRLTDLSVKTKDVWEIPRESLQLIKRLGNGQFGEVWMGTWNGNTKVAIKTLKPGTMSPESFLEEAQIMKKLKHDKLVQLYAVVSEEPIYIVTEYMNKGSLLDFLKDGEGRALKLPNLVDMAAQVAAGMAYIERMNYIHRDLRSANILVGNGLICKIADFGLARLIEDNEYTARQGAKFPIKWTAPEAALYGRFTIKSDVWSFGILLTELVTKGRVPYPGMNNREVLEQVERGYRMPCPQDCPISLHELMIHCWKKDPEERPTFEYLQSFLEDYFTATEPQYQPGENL

On to `FC(F)(F)c1ccc(-c2nn3ncccc3c2-c2ccnc(Nc3ccc4c(c3)OCCO4)n2)cc1`, for which the inhibition (as a rule, the drop in the measured response relative to a control, in per cent) in assay [1] is -0.89%; in assay [2], 0.09%; in [3], -1.77%; in assay [4], 3.35%; in assay [5] it was -0.25%; in [6], -2.47%. Besides, the inhibition came out at 4.74% in [7]; 0.29% in assay [8]; 10.3% in [9]; 2.65% in assay [10]; 21.2% in assay [11]; 0.59% in [12]. The inhibition in assay [13] is 15.1%; in [14] it was -3.01%; in assay [15], -2.92%; in assay [16] it was 0.23%; in [17] it was 0.63%; in [18] it was -0.78%. Also, the figures for the inhibition in assay [19] and in assay [20] were 0.97% and 5.77%, respectively.

As for `COc1cc(/C=N/Nc2ncnc3c2cnn3C(C)C)ccc1O`, the inhibition in [1] turned out to be 5.67%; in [2] it was 3.79%; in assay [3] it was 4.86%; in assay [4], 4.56%; in assay [5], 23.1%; in assay [6] it was 13.8%. In addition, the inhibition in [7] was found to be 22.1%; in assay [8], 8.23%; in assay [9], 42.3%; in assay [10], 8.53%; in assay [11], 40.2%; in assay [12] it was 7.16%. For the same compound, the inhibition in assay [13] was 32.6%; in assay [14], 9.1%; in assay [15], 7.79%; in [16], 2.75%; in [17] it was 2.59%; in [18], -1.25%. In addition, the inhibition in assay [19] worked out at 2.79%; in [20] it was 1.18%.

For the compound `COC(=O)c1ccc2c(c1)C(=Cc1cc(Br)c(O)c(Br)c1)C(=O)N2`, the inhibition stood at 11.3% in [1]; 5.7% in [2]; 17.4% in assay [3]; 13.3% in assay [4]; 4.72% in assay [5]; 1.46% in [6]. The inhibition in assay [7] was 9.65%; in assay [8] it was 2.87%; in assay [9], 16.5%; in [10] it was 5.27%; in assay [11] it was 22.5%; in [12] it was 5.59%. Also, the inhibition in [13] amounted to 18.3%; in [14] it was 3.29%; in [15], 2.72%; in assay [16] it was 3.96%; in [17], 3.99%; in [18], 1.56%. Also, the figures for the inhibition in assay [19] and in assay [20] were 1.64% and 2.44%, respectively.
